Test results published in PubChem BioAssay AID1159580 (chemical genetic matrix, 2015).
“And” between values parts separate entries of the source, which are not always exact repeats. Equal values may be shown once. The whole screen tested about 5,500 compounds, of which about 2,000 (36%) were called active. About 18% were inconclusive and are not listed. Rule as the data show it: active = normalized growth mostly below about 0.91 (no sharp cut-off); inconclusive = no clear call, values can overlap the other calls; inactive = mostly above about 0.92. Some of the results follow.

Experiment: chemical genetic growth profiling, strain panel (AID 1159580);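 also: tested at 20 µM; growth read once vehicle control cultures reached saturation at 30 °C; 1 = growth at the plate median or of vehicle wells; lower values mean less growth of the strain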
Conditions: S. cerevisiae deletion strains, growth OD

Measured: normalized growth

C#C[C@]1(OC(C)=O)CCC2C3CCC4=CC(=O)CC[C@@H]4C3CC[C@@]21C (some centres not stated)
inactive: locus YAL013W, strain DEP1, active compounds read low 0.97 | locus YAL021C, strain ccr4, active compounds read low 0.988 | locus YAL026C, strain drs2, active compounds read low 0.984 | locus YAL030W, strain snc1, active compounds read low 0.986 | locus YBL061C, strain skt5, active compounds read low 0.981 | locus YBR009C, strain hhf1, active compounds read low 0.991 | locus YBR021W, strain FUR4, active compounds read low 0.98 | locus YBR023C, strain chs3, active compounds read low 0.976 | locus YBR171W, strain sec66, active compounds read low 0.974 | locus YBR229C, strain ROT2, active compounds read low 0.953 | locus YBR231C, strain swc5, active compounds read low 1.01 | locus YBR279W, strain paf1, active compounds read low 0.977 | locus YCL011C, strain gbp2, active compounds read low 0.985 | locus YCL016C, strain dcc1, active compounds read low 0.974 | locus YCL029C, strain bik1, active compounds read low 0.96 | locus YCL069W, strain vba3, active compounds read low 0.973 | locus YCR088W, strain abp1, active compounds read low 0.99 | locus YDL005C, strain med2, active compounds read low 0.971 | locus YDL035C, strain GPR1, active compounds read low 0.972 | locus YDL040C, strain nat1, active compounds read low 0.985 | locus YDL074C, strain BRE1, active compounds read low 0.965 | locus YDL101C, strain DUN1, active compounds read low 0.97 | locus YDL134C, strain PPH21, active compounds read low 0.948 | locus YDL185W, strain tfp1, active compounds read low 0.976 | locus YDL192W, strain arf1, active compounds read low 0.961 | locus YDR001C, strain nth1, active compounds read low 0.999 | locus YDR069C, strain doa4, active compounds read low 0.969 | locus YDR101C, strain arx1, active compounds read low 0.977 | locus YDR137W, strain rgp1, active compounds read low 0.982 | locus YDR159W, strain sac3, active compounds read low 0.936 | locus YDR162C, strain NBP2, active compounds read low 0.961 | locus YDR195W, strain ref2 0.978 | locus YDR297W, strain sur2, active compounds read low 0.994 | locus YDR318W, strain mcm21, active compounds read low 0.941 | locus YDR334W, strain swr1, active compounds read low 1.02 | locus YDR335W, strain msn5, active compounds read low 0.978 | locus YDR388W, active compounds read low 0.966 | locus YDR392W, strain spt3, active compounds read low 0.828 | locus YDR502C, strain sam2, active compounds read low 0.949 | locus YEL003W, strain gim4, active compounds read low 1.01 | locus YEL037C, strain rad23, active compounds read low 1 | locus YEL061C, strain CIN8 (second series), active compounds read low 0.991 | locus YEL061C, strain CIN8, active compounds read low 0.978 | locus YER015W, strain faa2, active compounds read low 0.995 | locus YER016W, strain bim1, active compounds read low 0.988 | locus YER110C, active compounds read low 0.97 | locus YER111C, strain swi4, active compounds read low 0.985 | locus YER155C, strain BEM2 (second series), active compounds read low 0.975 | locus YER155C, strain BEM2, active compounds read low 0.971 | locus YER167W, strain BCK2, active compounds read low 0.974 | locus YFR010W, strain ubp6, active compounds read low 1 | locus YGL078C, strain dbp3, active compounds read low 0.989 | locus YGL086W, strain mad1, active compounds read low 0.957 | locus YGL167C, strain pmr1, active compounds read low 0.993 | locus YGL173C, strain kem1, active compounds read low 0.989 | locus YGL227W, strain vid30, active compounds read low 0.975 | locus YGL240W, strain doc1, active compounds read low 1 | locus YGL248W, strain PDE1, active compounds read low 0.967 | locus YGL253W, strain hxk2, active compounds read low 1.01 | locus YGR135W, strain pre9, active compounds read low 0.925 | locus YGR252W, strain gcn5, active compounds read low 1.07 | locus YHR013C, strain ard1, active compounds read low 0.955 | locus YHR027C, strain rpn1, active compounds read low 1.01 | locus YHR030C, strain SLT2, active compounds read low 0.975 and 0.933 | locus YHR079C, strain IRE1 (second series), active compounds read low 0.969 | locus YHR079C, strain IRE1, active compounds read low 0.92 | locus YHR094C, strain hxt1, active compounds read low 0.981 | locus YHR129C, strain ARP1, active compounds read low 0.974 | locus YHR142W, strain chs7, active compounds read low 1 | locus YHR200W, strain rpn10, active compounds read low 0.963 | locus YIL066C, strain RNR3, active compounds read low 0.965 | locus YIL073C, strain SPO22, active compounds read low 0.926 | locus YIL125W, strain kgd1, active compounds read low 0.971 | locus YIR030C, strain dcg1, active compounds read low 0.961 | locus YJL092W, strain hpr5, active compounds read low 1 | locus YJL095W, strain BCK1 (second series), active compounds read low 0.984 | locus YJL095W, strain BCK1, active compounds read low 0.926 and 0.95 | locus YJL115W, strain asf1, active compounds read low 0.982 | locus YJL129C, strain trk1, active compounds read low 0.975 | locus YJL134W, strain LCB3, active compounds read low 0.973 | locus YJL154C, strain vps35, active compounds read low 0.985 | locus YJL164C, strain tpk1, active compounds read low 0.99 | locus YJL166W, strain qcr8, active compounds read low 0.995 | locus YJL168C, strain set2, active compounds read low 0.97 | locus YJL187C, strain SWE1 (second series), active compounds read low 0.961 | locus YJR043C, strain POL32, active compounds read low 1.03 | locus YJR066W, strain TOR1, active compounds read low 0.903
